In the library only some 12% were active in any assay of this set; here they are far more common.
KCC2 mod = KCC2 cotransporter modulators, thallium flux, primary screen, cell-based, HEK293 KCC2, FluoZin-2 fluorescence, MLSMR | B-score of Tl+ flux slope (higher = more flux/activation; lower = inhibition) at 10 µM | KCC2 cells, thallium flux FluoZin-2 fluorescence | 2.2% of 190,000 active | AID 1456, 2008 | Solute carrier family 12 member 5 (Homo sapiens), Q9H2X9;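 active means thallium flux slope and its plate-corrected score both differing from the plate sample mean at a set confidence after two filtering rounds, in either direction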;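 further: slope of fluorescence scaled to starting intensity during 10 to 20 s after thallium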
ROMK mod = ROMK potassium channel modulators, primary screen, cell-based, thallium flux, MLSMR library | Tet-inducible ROMK, thallium flux fluorescence; actives lie on both sides | 2% of 130,000 active | B-score at 10 µM;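 active means signal ratio slope over the read window, or its plate-corrected B-score, at least 3 SD from the plate mean, either direction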;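 further: B-score of the F/F0 ratio slope over 7 to 12 s after thallium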
Target sequence (P48048 whole entry, looked up): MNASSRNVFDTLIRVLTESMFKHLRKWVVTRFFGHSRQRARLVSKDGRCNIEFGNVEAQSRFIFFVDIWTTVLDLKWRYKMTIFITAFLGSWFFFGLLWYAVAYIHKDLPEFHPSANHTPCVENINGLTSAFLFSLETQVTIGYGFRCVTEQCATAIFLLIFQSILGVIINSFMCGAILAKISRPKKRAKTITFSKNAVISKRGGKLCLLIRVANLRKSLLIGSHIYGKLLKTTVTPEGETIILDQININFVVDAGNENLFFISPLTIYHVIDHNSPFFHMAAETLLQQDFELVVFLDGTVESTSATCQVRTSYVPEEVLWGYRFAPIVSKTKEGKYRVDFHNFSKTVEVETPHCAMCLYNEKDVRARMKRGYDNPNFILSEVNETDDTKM
WT yeast gro inh = growth inhibition of WT strain, primary screen, mitochondrial fusion inhibitor project, WT and mutant strains, chemical genetic; mitochondrial fusion phenotypic screen; inhibition, % at 10 µM; 2.1% of 190,000 active; AID 1362, 2008; in the data active means inhibition above about 58%; tested in S. cerevisiae
Lmaj promast = Leishmania major promastigote growth inhibition, primary screen. Leishmania major promastigotes, resazurin fluorescence viability. AID 1063, 2008. inhibition, % at 10 µM. 9% of 200,000 active; in the data active means inhibition above about 50%;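 further: promastigotes grown with compound for 44 hours at 28 °C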
m-calpain inh = inhibitors of pig calpain II, primary screen, biochemical, fluorogenic peptide substrate, 1536-well; 0.37% of 220,000 active; inhibition, % at 16 µM; purified calpain II, 30 min; AID 1236, 2008;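 active means inhibition above about 50%, limit read from the data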
* marks the source's active call; other numbers are inactive results; i = inactive; . = not tested or not shown.

SMILES	KCC2 mod	ROMK mod	WT yeast gro inh	Lmaj promast	m-calpain inh
O=C(Nc1ccccc1)NC(Cc1ccc(O)cc1)C(=O)O (stereo not drawn)	-0.075	0.0014	-12	10	-9
Cc1cccc(-n2c(C)cc(/C=N/NC(=O)c3cccc([N+](=O)[O-])c3C)c2C)c1	-0.066	-0.088	14	64*	-306
CC(=O)Nc1nc(-c2cccs2)cs1	0.16	.	12	0	-11
CCCn1c(SCC(=O)c2ccc(OC)c(OC)c2)nc2c1c(=O)n(C)c(=O)n2C	0.35	.	-10	1	-93
CCCCC(CCC(=O)Nc1ccn(-c2ccccc2)n1)C(=O)O (stereo not drawn)	-1.1	.	.	.	9
CCOC(=O)C1CCN(CC(=O)Nc2cc(C)nn2-c2nc3ccccc3s2)CC1	0.0055	-0.054	74*	6	-10
O=C(NNC(=S)NCc1ccccc1)c1ccccc1OC(F)F	-0.57	-0.033	-9	13	-8
O=C(Nc1cccc(Cl)c1)NC1(C(=O)NCc2cccs2)CCCCC1	.	.	8	62*	14
FC(F)(F)c1cccc(N2CCN(C(=S)NC3CCCC3)CC2)c1	-1.9	.	21	-6	52*
CCn1c(C)nc2cc(C(=O)N=Nc3c(O)[nH]c4ccccc34)ccc21	-0.0036	.	1	54*	-10
CC(C)CNS(=O)(=O)c1ccc(CCC(=O)Nc2cc(Cl)ccc2Oc2ccccc2)cc1	-0.56	-1.5	18	19	71*
Cc1nc(SCC(O)CO)c([N+](=O)[O-])[nH]1 (stereo not drawn)	1.1	.	-11	-1	-7
Cc1ccc(C)c(-n2cc(CNCCc3cnccn3)c(-c3ccccc3)n2)c1	1.6	0.83	7	24	3
CCN(CC)C(=O)CN(c1cc2c(cc1OC)oc1ccccc12)S(=O)(=O)c1ccccc1	-1.2	-4.6*	16	12	34
COc1ccc(OC)c(-n2c(=S)[nH]c3cc(C(=O)N4CCN(c5ccccc5)CC4)ccc3c2=O)c1	-0.12	0.042	-6	-4	-49
Oc1ccc(/C=C/c2ccc3ccccc3n2)cc1	-3.4	0.42	30	17	-68
CN(C(=O)CCl)C1CCCc2ccccc21 (stereo not drawn)	-0.79	-1.5	-15	86*	14
O=C(CO/N=C/c1c(Cl)cccc1Cl)NNC(=O)c1cccc(Cl)c1	1.4	-0.3	.	.	8
CCC1=NC(c2ccc(Br)cc2)N(O)C1(C)C (stereo not drawn)	0.62	1	-6	0	-6
COc1ccc(CC2(CO)CCN(Cc3nc(C(C)C)cs3)CC2)cc1	0.89	0.38	3	91*	4
COc1ccc(-c2[nH]c(-c3cc(OC)c4c(c3)OCO4)nc2-c2ccccc2)cc1	-0.55	-0.035	63*	89*	-98
Cc1cc(C)nc(NC(=NCCc2c[nH]c3ccccc23)NC(=O)C(C)(C)C)n1	-1.4	.	.	.	1
COCC1CCCN(Cc2nc(C(c3ccccc3)c3ccccc3)no2)C1 (stereo not drawn)	1	0.63	-8	31	2
NC(=S)Nc1cccc(Cl)c1	-0.48	-0.38	.	.	3
COc1ccc(F)cc1C(=O)C1CCCN(Cc2cccn2-c2cccnc2)C1 (stereo not drawn)	.	0.26	-6	74*	-23
SMILES	KCC2 mod	ROMK mod	WT yeast gro inh	Lmaj promast	m-calpain inh
Cc1ccc(CNC(=O)CSc2nc3c(sc4ccccc43)c(=O)n2CCCN2CCCC2)cc1	1	-2.2	7	100*	-9
CCOC(=O)C1C(=O)C=C(c2cccc(NS(C)(=O)=O)c2)CC1c1ccco1 (stereo not drawn)	-0.91	-0.18	-1	21	-19
CCN(c1cccc(C)c1)S(=O)(=O)c1ccc2c(c1)CCN2C(C)=O	-1.1	1.1	-31	94*	-4
COc1ccc(-n2c(SCC3CNC(=O)O3)nnc2-c2ccc(Cl)cc2)cc1 (stereo not drawn)	-1.1	0.24	-12	92*	-2
COc1ccc(C(c2nnnn2C2CCCC2)N2CCN(c3ccccc3)CC2)cc1 (stereo not drawn)	-0.55	.	29	63*	8
CC1CCCN(C(=O)C2CCN(CCCc3ccccc3)CC2)C1 (stereo not drawn)	-0.081	-1.1	-6	81*	1
CCOc1ccccc1OCCOCCOc1ccccc1[N+](=O)[O-]	-1.4	.	8	-2	5
CCc1ccc(/C=N/NC(=O)Cc2cccn2C)cc1	0.21	0.065	.	.	-5
CCN1CCCC1CNC(=O)c1c(O)c2c([nH]c1=O)CCCC2 (stereo not drawn)	.	0.2	0	52*	8
COC(=O)CSc1nn(-c2ccc(F)cc2)c(=S)s1	.	-0.74	2	-6	2
COc1cc(/C=C/C(=O)OCC(=O)N2CCN(S(=O)(=O)c3ccc(C)cc3C)CC2)ccc1O	1.2	.	-24	98*	-53
Cc1ccc(N(CC(=O)NCCSCc2ccco2)S(=O)(=O)c2ccc(C)cc2)cc1	-2.5	.	24	11	14
Cc1ccc2nc(NNC(=O)c3ccc4c(c3)OCCO4)sc2c1	0.044	-0.39	4	-11	24
CN1CCN(C2=Cc3ccccc3Sc3cc(F)c(F)cc32)CC1	-0.2	0.66	95	101*	11
Cc1c(OC(C(=O)O)c2ccccc2)ccc2c(-c3ccccc3)cc(=O)oc12 (stereo not drawn)	-0.83	1.6	.	.	-10
Cn1c2ccccc2c2cnn(CC(=O)N3CCCCC3)c(=O)c21	-0.88	.	.	.	-23
C=CCCC(=O)Nc1nc(C)c(-c2csc(Nc3ccccc3OC)n2)s1	-0.77	.	-11	70*	-5
CCOC(=O)C1(CCOc2ccccc2)CCN(Cc2cccs2)CC1	.	-1.2	9	43	11
CN1/C(=C\C=C(/C#N)C(=O)Nc2ccc(Cl)cc2)C(C)(C)c2ccccc21	i	.	5	88*	26
O=C(O)Cn1cc(/C=C/[N+](=O)[O-])c2ccccc21	0.37	0.34	-12	-3	-33
CC(C)(C)NS(=O)(=O)c1ccc(CCC(=O)Nc2cc(Cl)ccc2Oc2ccccc2)cc1	-0.86	-0.65	12	98*	21
CC1CC(C)C[N+](=C2C=C(N3CCCC3)CC(C)(C)C2)C1 (stereo not drawn)	1.7	0.16	6	100*	-2
O=C1C2C3C=CC(C3)C2C(=O)N1c1ccccc1OS(=O)(=O)c1ccccc1 (stereo not drawn)	0.27	0	-9	63*	8
Cc1ccccc1CCN(C(=O)CN1C(=O)c2ccccc2S1(=O)=O)C(C(=O)NCC1CCCO1)c1ccncc1 (stereo not drawn)	1.2	0.096	-26	60*	-2
O=C(Cc1ccccc1)NC(=S)Nc1cc(C(F)(F)F)ccc1Cl	1.2	.	11	-5	19
CCn1c(=N)n(CC(=O)c2ccc(OC)cc2)c2ccccc21	0.02	.	11	95*	-8

Screening data (PubChem)
